From ChEMBL document CHEMBL4513146, “CO-ADD screening of Karazin Kharkiv National University (Ukraine) compounds”
Potency and affinity values are given separately.

What was measured:
Staphylococcus aureus = settings: Concentration 32 ug.mL-1;; ASSAY_TEST Inhibition of Bacterial Growth; detection method Absorption (OD600); MEDIA CAMHB; plate type 384well; NBS; CORNING #3640; time 18 hr
Escherichia coli = settings: Concentration 32 ug.mL-1;; ASSAY_TEST Inhibition of Bacterial Growth; detection method Absorption (OD600); MEDIA CAMHB; plate type 384well; NBS; CORNING #3640; time 18 hr

SMILES	Inhibition (Staphylococcus aureus)	Inhibition (Escherichia coli)
COc1ccc(-n2ccn3c(-c4ccc([N+](=O)[O-])cc4)nnc3c2=O)cc1	12.69%	-0.05%
COc1cc(NC(=O)Cn2nc3ccc(C(=O)NCc4ccccc4)cn3c2=O)cc(OC)c1OC	-6.97%	-8.69%
Cc1ccc(NC(=O)Cn2nc3ccc(-c4ccc(Cl)cc4)nn3c2=O)cc1	0.77%	-0.85%
CCc1ccc(NC(=O)Cn2c(=O)c3nnc(C(C)C)n3c3ccccc32)cc1	6.08%	6.05%
Cc1ccc(-c2cc3c4nn(CC(=O)N5CCN(c6ccccc6F)CC5)c(=O)n4ccn3n2)cc1C	8.03%	4.31%
CC(C)c1nnc2c(SCC(=O)Nc3ccccc3F)nc3ccccc3n12	10.78%	-2.22%
COc1ccc(-c2cc3c4nn(CC(=O)Nc5ccc(OC)cc5OC)c(=O)n4ccn3n2)cc1	6.72%	-3.4%
O=C(CSc1nnc2c(=O)n(-c3ccccc3)ccn12)N1CCN(c2ccc(F)cc2)CC1	7.73%	-1.4%
CCCCOc1ccc(-c2cc3c4nnc(SCC(=O)Nc5ccc(C)c(C)c5)n4ccn3n2)cc1	10.66%	-4.59%
CCCCOc1ccc(-c2cc3c4nnc(SCC(=O)Nc5c(C)cccc5CC)n4ccn3n2)cc1	-40.6%	-38.25%
COc1ccc(NC(=O)C(C)Sc2nnc3c(=O)n(-c4cccc(OC)c4)ccn23)cc1 (centres undefined)	6.45%	-9.09%
CC(C)c1nnc2c(SCC(=O)Nc3ccc4c(c3)OCO4)nc3ccccc3n12	-0.91%	-6.38%
O=C(CSc1nnc2c(=O)n(-c3ccc(Br)cc3)ccn12)Nc1cccc(F)c1	9.13%	-1.52%
COc1cccc(Oc2nccn3c(=O)n(CC(=O)Nc4ccccc4C(F)(F)F)nc23)c1	13.2%	-0.25%
Cc1cccc(C)c1NC(=O)CSc1nnc2c3cc(-c4ccccc4)nn3ccn12	-21.6%	-21.37%
COc1ccc(-c2cc3c4nn(CC(=O)Nc5ccc(F)cc5)c(=O)n4ccn3n2)cc1	-1.37%	-7.82%

SMILES	Inhibition (Staphylococcus aureus)	Inhibition (Escherichia coli)
COc1cccc(-n2ccn3c(SCc4cccc(C(F)(F)F)c4)nnc3c2=O)c1	7.34%	-9.08%
COc1ccccc1-n1ccn2c(SCc3cccc(F)c3)nnc2c1=O	11.17%	-7.27%
CC(C)c1nnc2c(SCC(=O)Nc3ccccc3C(F)(F)F)nc3ccccc3n12	6.66%	-3.21%
Cc1ccc(Oc2nccn3c(=O)n(CC(=O)NCc4ccccc4Cl)nc23)cc1	12.36%	-4.03%
O=C(CSc1nnc2c(=O)n(-c3cccc(F)c3)ccn12)Nc1ccc(Br)cc1	17.12%	-2.48%
CCc1cccc(NC(=O)Cn2nc3c(Sc4ccc(C)cc4C)nccn3c2=O)c1	-6.82%	-19.78%
COc1ccc(NC(=O)Cn2nc3ccc(SCc4ccc(Cl)cc4)nn3c2=O)cc1OC	0.34%	-7.61%
COc1cc(NC(=O)Cn2nc3ccc(SC(C)(C)C)nn3c2=O)cc(OC)c1OC	10.38%	1.07%
O=C(Cn1nc2ccc(SCc3ccc(Cl)cc3)nn2c1=O)NCc1ccccc1	7.82%	-9.37%
O=C(CSc1nnc2c3cc(-c4ccc(F)cc4)nn3ccn12)NCCc1ccccc1	4.82%	-7.39%
CCc1nnc2c(S(=O)(=O)N(Cc3cc(F)cc(F)c3)c3ccc(F)cc3)cccn12	-5.33%	-11.24%
COC(=O)c1sccc1NC(=O)CSc1nc2ccccc2n2c(C)nnc12	17.15%	5.14%
COC(=O)c1ccc(NC(=O)Cn2nc3c4cc(-c5ccc(F)cc5)nn4ccn3c2=O)cc1	-6.17%	3.19%
COc1ccc(CN(c2ccc(F)cc2)S(=O)(=O)c2cccn3c(C)nnc23)cc1	15.23%	-3.22%
Cc1nc(-c2ccccc2)cc2nn(CC(=O)Nc3ccc4c(c3)OCO4)c(=O)n12	14.7%	-4.44%
COc1cccc(-n2ccn3c(SCc4ccc(Cl)cc4)nnc3c2=O)c1	-2.27%	1.4%
